Test results reported in PubChem BioAssay AID686979 (National Center for Advancing Translational Sciences (NCATS), 2013).
About 50,000 (12%) of roughly 420,000 compounds were called active. Where a call stands in place of a potency, no number is given. Not shown: some 26% with an inconclusive outcome. The sample holds actives, similar compounds and a random draw of the others, so the mix is not that of the screen. Values without a mark were called inactive. Calls come from the whole dose curve; as a rule, active = well fitted inhibition curve with a large enough effect; inconclusive = small, poorly fitted or top-dose-only effect; inactive = flat fitted curve, though single readings scatter.

Test: qHTS for Inhibitors of human tyrosyl-DNA phosphodiesterase 1 (TDP1): qHTS in cells in presence of CPT; note: nearly all actives have a fitted effect of over 55% in size
Details: chicken DT40 Tdp1-/-;hTDP1 cells + 20 nM CPT, ATP luminescence, 48 h; series mostly up to 46.2 µM
In short: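 Chicken DT40 Tdp1-/- cells complemented with human TDP1, 400 cells/well, exposed to compounds plus 20 nM camptothecin for at least 48 h at 37 C; viability read as ATP content by CellTiter-Glo luminescence.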
Potency is the fitted concentration of half-maximal effect.

Row | SMILES | Potency | activity change, negative = growth inhibition
1 | Cc1nc(COc2cc3oc(=O)cc(C)c3cc2Cl)cs1 | inactive | –
2 | CCCCCn1c(CCCNC(=O)c2ccccc2OC)nc2ccccc21 | 20.6 µM (active) | –
3 | CC1(Cc2ccccc2C#N)C(=O)Nc2ccc(-c3ccc4[nH]ccc4c3)cc21 (centres undefined) | 1.46 µM (active) | –
4 | O=C(NC(=S)Nc1ncccn1)c1ccccc1Br | inactive | –
5 | COC(=O)C1CCCCN1C(=O)c1ccc(OC2CCN(C(C)=O)CC2)c(OC)c1 (centres undefined) | inactive | –
6 | Cc1c(NC(=O)c2cc(=O)c3ccccc3o2)c(=O)n(-c2ccccc2)n1C | inactive | –
7 | Cc1ccccc1N1CC(C(=O)Nc2ccc(S(=O)(=O)N3CCCC3)cc2)CC1=O (centres undefined) | inactive | –
8 | O=C(CCc1ccc(S(=O)(=O)NC2CCCCC2)cc1)NCc1ccccc1 | inactive | –
9 | CCn1c(SCC(=O)NCC2CCCO2)nc2ccccc21 (centres undefined) | inactive | –
10 | CC[C@@]1(C(=O)OC)N[C@H](CN(C)C(C)=O)[C@@H]2C(=O)N(C)C(=O)[C@@H]21 | inactive | –
11 | C=CCn1c(SCC(=O)NC)nnc1C12CC3CC(CC(C3)C1)C2 | inactive | –
12 | COc1ccc(-n2c(SC)nc(O)cc2=O)cc1 | inactive | –
13 | CCN(C(=O)COC(=O)CCC(=O)c1cccs1)C1CCCCC1 | inactive | –
14 | COc1cc2nc(CN(C)Cc3ccc(F)cc3)[nH]c(=O)c2cc1OC | inactive | –
15 | COc1ccc(S(=O)(=O)N2CCC(C(=O)NCc3ccco3)CC2)cc1C | inactive | –
16 | Cc1cccn2c(=O)c(C(=O)NC(C)c3ccccc3)cnc12 (centres undefined) | inactive | –
17 | CN(C)S(=O)(=O)c1ccc(Oc2ccc(S(=O)(=O)N(C)C)cc2)cc1 | 16.4 µM (active) | –
18 | COc1ccccc1CC(=O)NCCc1c[nH]c2ccccc12 | inactive | –
19 | OCC1CCCN(c2nc3cc4c(cc3cc2CNCc2cccs2)OCO4)C1 (centres undefined) | – | 3.65% [at 9.04 µM]
20 | CCN(CC(=O)NCc1cccs1)C(=O)c1cccc(S(=O)(=O)Nc2ccccc2OC)c1 | inactive | –
21 | CCOc1ccccc1-n1c(SCC(=O)NCc2ccco2)nnc1-c1ccncc1 | inactive | –
22 | CCOc1ccc(OCC)c(NC(=O)c2cc(C)nc3c2c(C)nn3-c2cccc(Cl)c2C)c1 | inactive | –
23 | Cc1[nH]n(-c2ccccc2)c(=O)c1/C=N/NC(=O)c1ccoc1C | 1.46 µM (active) | –

Row | SMILES | Potency | activity change, negative = growth inhibition
24 | Cc1ccccc1N1C(=O)C2ON(c3ccccc3)C(c3ccncc3)C2C1=O (centres undefined) | inactive | –
25 | COc1ccc(N2C(=O)NC(NS(=O)(=O)c3ccc(Cl)cc3)(C(F)(F)F)C2=O)cc1 (centres undefined) | inactive | –
26 | COCC(C)n1c(SCc2ccc(C(=O)OC)o2)nc2ccccc2c1=O (centres undefined) | 7.31 µM (active) | –
27 | O=C(N[C@H]1CC[C@H](CC(=O)N2CCCCC2)O[C@@H]1CO)c1cccc(F)c1 | inactive | –
28 | CC(=NNC(=O)c1ccc2nc[nH]c2c1)c1ccc(Br)cc1 | inactive | –
29 | COc1ccccc1NS(=O)(=O)c1ccc(C)c(C(=O)NNC(=O)c2csc(N3CCOCC3)n2)c1 | inactive | –
30 | Cc1cc(O)ccc1-c1cnc2ccccc2n1 | inactive | –
31 | CCCOC(=O)c1c(NC(=O)c2cc3nc(-c4ccc(OC)cc4)cc(C(F)(F)F)n3n2)sc2c1CCCC2 | inactive | –
32 | CCCCC1N2CC3([N+](=O)[O-])CN1CC([N+](=O)[O-])(C2)C3(C)C (centres undefined) | inactive | –
33 | O=c1ccc2cc(S(=O)(=O)NCCCc3ccccc3)ccc2[nH]1 | inactive | –
34 | Cc1cccc(C)c1-n1nnnc1C1(C)CCC(=O)N1CCOc1ccccc1 (centres undefined) | inactive | –
35 | O=C(CNC(=O)OCc1ccccc1)NC1CCCCNC1=O (centres undefined) | inactive | –
36 | NC(=O)COC(=O)c1sc2cc(F)ccc2c1Cl | inactive | –
37 | CN=C(c1ccccc1)c1c(C)cccc1C | inactive | –
38 | S=C(Nc1ccc2c(c1)OCO2)N1CCCC1 | inactive | –
39 | Cc1cc(C#N)c(SCC(N)=O)nc1-c1ccc(F)cc1 | inactive | –
40 | C=CCn1c(P(C)(=O)O)nc2ccccc21 | inactive | –
41 | CSC(=S)N/N=C/c1c[nH]c2ccccc12 | 0.651 µM (active) | –
42 | C=C(C)Cn1c(N2CCCC2)nc2c1c(=O)[nH]c(=O)n2C | inactive | –
43 | COc1ccc(Nc2oc(-c3ccccc3Cl)nc2C#N)cc1 | 2.91 µM (active) | –
44 | Cc1ccc(/C=N/NC(=O)C(NC(=O)c2ccccc2)c2n[nH]c(=O)c3ccccc23)cc1 (centres undefined) | inactive | –
45 | Oc1ccc(-c2nc3ccccc3nc2-c2ccc(O)cc2O)c(O)c1 | inactive | –
46 | COc1ccc(Br)c2c1C(=O)CC2 | inactive | –

Row | SMILES | Potency | activity change, negative = growth inhibition
47 | OCCN1CCN(c2nnc(-c3ccccc3)c3ccccc23)CC1 | inactive | –
48 | O=C(COC(=O)COc1cc(Cl)c(Cl)cc1Cl)NC1CC1 | inactive | –
49 | Cc1cc(C)cc(Oc2nc3c(C)cccn3c(=O)c2/C=C(\C#N)C(=O)NC2CCS(=O)(=O)C2)c1 (centres undefined) | 16.4 µM (active) | –
50 | Cc1ccc(S(=O)(=O)N2CCc3cc(C(=O)Nc4ccc(Cl)cc4C)ccc32)cc1 | inactive | –
51 | Cc1oc2c(F)c(F)c(F)c(F)c2c1S(=O)(=O)Nc1cccc(C(F)(F)F)c1 | 11.6 µM (active) | –
52 | CCS(=O)(=O)NCCc1ccc(OC)c(OC)c1 | inactive | –
53 | CC(C)Nc1nnc(SC(C)C(=O)N(C)C2CCCCC2)s1 (centres undefined) | inactive | –
54 | O=c1cc(O)c(-c2cccc(C(F)(F)F)c2)c(Cl)[nH]1 | inactive | –
55 | C/C(=N/NC(=O)CC(=O)N/N=C(\C)c1ccc([N+](=O)[O-])cc1)c1ccc([N+](=O)[O-])cc1 | inactive | –
56 | Cc1ccc(S(=O)(=O)N(C)C)cc1NC(=O)c1ccccc1Br | inactive | –
57 | C=CCn1c(=S)[nH]c2nc3c(cc2c1=O)COC(C)(C)C3 | inactive | –
58 | CC(=O)NS(=O)(=O)c1ccc2c(c1)Cc1cc(S(=O)(=O)NC(C)=O)ccc1-2 | inactive | –
59 | CCOC(=O)CSc1nnc(NC(=O)c2cccc(S(=O)(=O)N3CCCCC3)c2)s1 | inactive | –
60 | O=C(COC(=O)c1ccc(F)cc1)Nc1ccc2c(c1)OCO2 | inactive | –
61 | Cc1csc(NC(=O)CSc2nc(=O)cc(N)n2-c2ccc(F)cc2)n1 | inactive | –
62 | O=C(O)CC(SCC(=O)Nc1ccc(Br)cc1)C(=O)O (centres undefined) | inactive | –
63 | CCc1nnc(NC(=O)CSc2nc3ccccc3c(=O)n2CCCOC)s1 | inactive | –
64 | O=C(CCc1nnc2ccc(NCCCN3CCCC3=O)nn12)NCc1ccccc1Cl | inactive | –
65 | O=C(c1cc2ccccc2o1)N1CCN(S(=O)(=O)c2ccc(Cl)s2)CC1 | 18.4 µM (active) | –
66 | FC(F)(F)c1cccc(N/N=C/c2ccccc2)c1 | inactive | –
67 | COc1cc(NC(=O)C2CCN(c3cnccn3)CC2)cc(OC)c1 | inactive | –
68 | COC(=O)c1ccc(CSc2nnc(NC(C)C)s2)cc1 | inactive | –
69 | Cc1ccc(S(=O)(=O)NC(=O)c2cccc(C)c2)cc1 | inactive | –
